# Values joined by “and” are separate entries in the source; they are usually repeats but may differ in a detail not shown here. Identical values can stand only once. Records with an inconclusive call do not appear. The source holds several records for some structures; these can differ, active in one and inactive in another. Active and inactive are the calls of the source. How the source made its calls, unless noted: active means hit-call score of the fitted dose curve at least 0.9, where 1 is the maximum; inactive means score below 0.9.
# What was measured:
# [1] = CCTE_Mundy_HCI_Cortical_NOG_NeuronCount: CCTE's Neurite Outgrowth Assay in rat cortical cells for Neuron Count, Mundy Lab (AID 2284236; active means hit-call score of the fitted dose curve at least 0.9, where 1 is the maximum;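 further: neurons counted by imaging betaIII-tubulin and Hoechst stained cortical cells; cells exposed to compound for about 48 hours before fixation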)
# Summary of the method: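 Read-out: neuron number by high-content imaging of betaIII-tubulin (Alexa Fluor-488) and Hoechst-labelled rat primary cortical cells.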
# [2] = CCTE_Mundy_HCI_hNP1_Casp3_7: CCTE's Caspase-Glo 3/7 Assay in human neuroprogenitor cells for Apoptosis, Mundy Lab (AID 2284240)
# Summary of the method: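 Luminescent caspase-3/7 readout, 26.5 h post-dose, in human neural progenitor cells from WA09 embryonic stem cells. Cells grew 40–44 h at 37 °C, 5% CO2 before chemical addition. Activity analysed as signal increase over DMSO baseline.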
# [3] = CCTE_Mundy_HCI_hNP1_CellTiter: CCTE's Cell Titer-Glo 2 Assay in human neuroprogenitor cells for Viability, Mundy Lab (AID 2284241; active means hit-call score of the fitted dose curve at least 0.9, where 1 is the maximum;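 on AC50: a hit is a drop in ATP luminescence versus DMSO meaning reduced viability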)
# Summary of the method: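 Viability read as luminescent ATP content (CellTiter-Glo, 30 min room temperature) twenty-four hours after dosing, relative to DMSO. Cells: WA09-derived hNP1 neuroprogenitors on poly-L-ornithine/laminin, plated 40 to 44 hours before chemical.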
# [4] = UKN2_HCS_IMR90_cell_viability: Viability Assessment in the University of Konstanz (UKN) Leist Lab Neural Crest Cell Migration Assay in human induced IMR90 Pluripotent Stem Cells (UKN2) (AID 2284233);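 further: cells exposed to compound for 24 h after a 24 h migration phase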
# Summary of the method: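 Viability read as calcein-AM fluorescence by high-content imaging, Hoechst co-stain, 30 min. Human iPSC (IMR90) neural crest cells had migrated 24 h into stopper-defined gaps before 24 h chemical exposure. Fitted bidirectionally relative to DMSO.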
# [5] = CCTE_Mundy_HCI_hNP1_Pro_ResponderAvgInten: CCTE's Proliferation Assay in human neuroprogenitor cells, Mundy Lab (AID 2284224; active means hit-call score of the fitted dose curve at least 0.9, where 1 is the maximum;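 further: human neural progenitor cells hNP1 derived from WA09 embryonic stem cells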)
# Summary of the method: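 Proliferation read as average intensity of BrdU-positive cells, imaged at 26.25 h post-dosing: chemical exposure started after 40–44 h culture, BrdU during final 4 h, paraformaldehyde fixation. Positive-direction fit relative to DMSO.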
# [6] = TAMU_PeakParms_SingleDonor1434_QT: Texas A&M University (TAMU) 1.5-hr Human Induced Pluripotent Stem Cell (iPSC)-derived Cardiomyocytes Calcium (Ca+2) Flux Assay for Cardiotoxicity: QT (decay-rise ratio) (AID 2284235; active means hit-call score of the fitted dose curve at least 0.9, where 1 is the maximum)
# Summary of the method: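 Decay/rise ratio of calcium-flux fluorescence scored after 90 min exposure (37C) of donor 1434 iPSC cardiomyocytes to 0.2–100 uM (0.5% DMSO). Beat-cessation and severe-notch points removed; POD is EC05, a 5% rise over DMSO.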
# [7] = UKN4_HCS_LUHMES_cell_viability: Viability Assessment in the University of Konstanz (UKN) Leist Lab Neurite Outgrowth Assay in human LUHMES cells (UKN4) (AID 2284232)
# Summary of the method: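 Cells switched to differentiation medium at day 0, replated on day 2 in medium lacking cAMP and GDNF, and compound-treated once attached. Live staining began 23.5 h later, imaging followed at 24 h.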
# [8] = BSK_BT_PBMCCytotoxicity: PBMC Cytotoxicity Assessment in the BioMAP Diversity Plus: BT Assay (AID 2284225); details: primary human B cells with PBMC;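 further: PBMC viability measured by Alamar Blue dye reduction fluorescence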
# Summary of the method: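 Viability by Alamar Blue reduction (6 h, ex/em 546/580 nm) after 90 h culture of SEB/TSST-1-activated PBMC (20 ng/mL each) given compound 1 h before activation. DMSO served as baseline for curve fitting.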
# [9] = read-out: Secreted IgG (sIgG), gene 3500; assay: BSK_BT_sIgG: BioMAP Diversity Plus: BT Assay for Secreted IgG (sIgG) Biomarker Activity (AID 2284226); details: primary human B cells with PBMC
# Summary of the method: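 Cells (B cells with peripheral blood mononuclear cells) are dosed, cultured 24 h, then supernatant IgG is measured by ELISA. DMSO serves as negative control; curves are fitted for signal increase.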
# [10] = BSK_BT_Bcell_Proliferation: Viability Assessment in the BioMAP Diversity Plus: BT Assay for B cell Proliferation (AID 2284227); details: primary human B cells with PBMC
# Summary of the method: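 Human B cells co-cultured with PBMC were dosed with test chemicals and relative cell number was quantified by SRB staining at 72 h. Cells were fixed in 10% TCA, stained with 0.1% SRB and read at 560 nm. Activity was fitted in the positive direction against DMSO.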
# [11] = read-out: Interleukin 6 (IL6), IL6 (gene 3569); assay: BSK_BT_xIL6: BioMAP Diversity Plus: BT Assay for Interleukin 6 (IL6) Biomarker Activity (AID 2284228); details: primary human B cells with PBMC
# Summary of the method: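 B cells and peripheral blood mononuclear cells (human primary co-culture) were dosed with chemical, and after 24 h IL-6 released into the medium was measured by Luminex xMAP. Responses were analysed as gain of signal over DMSO control.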
# [12] = read-out: Interleukin 17A (IL17A), IL17A (gene 3605); assay: BSK_BT_xIL17A: BioMAP Diversity Plus: BT Assay for Interleukin 17A (IL17A) Biomarker Activity (AID 2284229); details: primary human B cells with PBMC
# Summary of the method: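 Secreted IL-17A was the measured endpoint, read by Luminex xMAP multiplex in supernatants of a human B cell/PBMC co-culture harvested 24 h after chemical dosing. Signal increase relative to DMSO defined activity.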
# [13] = read-out: Tumor necrosis factor (Homo sapiens) (UniProt P01375); assay: BSK_BT_xTNFa: BioMAP Diversity Plus: BT Assay for Tumor necrosis factor alpha (TNF-alpha) Biomarker Activity (AID 2284230); details: primary human B cells with PBMC
# Summary of the method: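 B cells with PBMC in co-culture, dosed and sampled at 24 h; secreted TNF-alpha measured by Luminex xMAP bead assay. Activity fitted in the gain direction against DMSO as negative control and baseline.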
# [14] = read-out: Vascular cell adhesion molecule 1 (VCAM1), VCAM1 (gene 7412); assay: BSK_MyoF_VCAM1: BioMAP Diversity Plus: MyoF Assay for Vascular cell adhesion molecule 1 (VCAM1) Biomarker Activity (AID 2284231); details: primary human lung fibroblasts
# Summary of the method: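 ELISA read-out of VCAM-1 on human lung fibroblasts 24 h after chemical treatment, with positive-direction curve fitting relative to DMSO controls. Parallel cultures were stained with sulforhodamine B for total protein to flag overt cytotoxicity.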
# [15] = read-out: Collagen I, COL1A1 (gene 1277); assay: BSK_MyoF_CollagenI: BioMAP Diversity Plus: MyoF Assay for Collagen I Biomarker Activity (AID 2284238); details: primary human lung fibroblasts
# Summary of the method: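 Lung fibroblasts (human primary) dosed, 24 h; Collagen I by ELISA; positive-direction fit vs DMSO control. Parallel SRB total-protein staining (0.1% SRB, 10% TCA fixation, 560 nm) flags overt cytotoxicity.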
# [16] = read-out: Collagen III, COL3A1 (gene 1281); assay: BSK_MyoF_CollagenIII: BioMAP Diversity Plus: MyoF Assay for Collagen III Biomarker Activity (AID 2284239); details: primary human lung fibroblasts
# Summary of the method: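 ELISA read-out of collagen III from human lung fibroblasts after 24 h of chemical treatment. The DMSO control served as negative control and baseline, with values fitted in the positive direction.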
# [17] = read-out: Interleukin 17F (IL17F), IL17F (gene 112744); assay: BSK_BT_xIL17F: BioMAP Diversity Plus: BT Assay for Interleukin 17F (IL17F) Biomarker Activity (AID 2284243); details: primary human B cells with PBMC
# Summary of the method: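 Compound was added to co-cultures of human B cells and PBMC. After 24 hours, IL-17F released into the medium was measured with LumineX xMAP technology. Responses were then fitted upward relative to DMSO.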
# [18] = read-out: Actin alpha 1 (ACTA1), ACTA1 (gene 58); assay: BSK_MyoF_ACTA1: BioMAP Diversity Plus: MyoF Assay for Actin alpha 1 (ACTA1) Biomarker Activity (AID 2284244); details: primary human lung fibroblasts
# Summary of the method: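 Cells were exposed to chemical for 24 h before a-SMA levels were quantified by ELISA in human lung fibroblasts. Increases were fitted against DMSO as negative control; parallel SRB staining (0.1% after 10% TCA fixation, 560 nm) assessed cytotoxicity.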
# [19] = read-out: Interleukin 2 (IL2), IL2 (gene 3558); assay: BSK_BT_xIL2: BioMAP Diversity Plus: BT Assay for Interleukin 2 (IL2) Biomarker Activity (AID 2284245); details: primary human B cells with PBMC
# Summary of the method: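 The BT system combines human B cells with peripheral blood mononuclear cells. Twenty-four hours after chemical dosing, secreted IL-2 was measured with xMAP bead technology, and responses were analyzed as increases over DMSO controls.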
# [20] = TAMU_HCS_1.5hr_SingleDonor1434_Cytotoxicity: Cytotoxicity Assessment using High-content Screening (HCS) Fluorescent Imaging for the Texas A&M University (TAMU) 1.5-hr Human Induced Pluripotent Stem Cell (iPSC)-derived Cardiotoxicity Assay (AID 2284234; active means hit-call score of the fitted dose curve at least 0.9, where 1 is the maximum)
# Summary of the method: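 Nuclear counts from Hoechst 33342 imaging define cytotoxicity here, with EC10 (10% cell-count loss relative to DMSO) as point of departure. iPSC cardiomyocytes received 0.2-100 uM test chemical in 0.5% DMSO for 1.5 h at 37 C.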
# Tumor necrosis factor (Homo sapiens), sequence (P01375 whole entry, looked up): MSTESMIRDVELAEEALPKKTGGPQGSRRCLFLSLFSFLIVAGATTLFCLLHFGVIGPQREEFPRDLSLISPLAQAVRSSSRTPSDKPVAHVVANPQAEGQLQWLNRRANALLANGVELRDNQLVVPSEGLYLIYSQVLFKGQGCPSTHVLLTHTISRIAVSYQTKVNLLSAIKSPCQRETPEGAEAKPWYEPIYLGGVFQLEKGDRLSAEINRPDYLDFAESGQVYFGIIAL
smiles,measurement,setting,value
COP(=S)(OC)Oc1nc(Cl)c(Cl)cc1Cl,AC50,[1],15 µM (active)
same,outcome,[2],inactive
same,outcome,[3],inactive
CO/C=C(/C(=O)OC)c1ccccc1Oc1cc(Oc2ccccc2C#N)ncn1,outcome,[4],inactive
same,AC50,[1],4.67 µM (active)
same,outcome,[2],inactive
CN(C)C(=S)SSC(=S)N(C)C,AC50,[5],0.0771 µM (active)
same,AC50,[4],7.92 µM (active)
same,AC50,[1],0.0469 µM (active)
same,AC50,[2],87.3 µM (active)
same,AC50,[3],9.92 µM (active)
CNC(=O)ON=CC(C)(C)SC,outcome,[6],inactive
same,outcome,[2],inactive
same,outcome,[3],inactive
CCCCOC(=O)c1ccccc1C(=O)OCCCC,outcome,[4],inactive
same,outcome,[1],inactive
same,outcome,[2],inactive
N#Cc1nn(-c2c(Cl)cc(C(F)(F)F)cc2Cl)c(N)c1S(=O)C(F)(F)F (centres undefined),outcome,[5],inactive
same,outcome,[7],inactive
same,AC50,[4],40 µM (active)
same,outcome,[1],inactive
same,outcome,[2],inactive
same,outcome,[3],inactive
COc1cnc(OC)n2nc(NS(=O)(=O)c3c(OCC(F)F)cccc3C(F)(F)F)nc12,outcome,[8],inactive
same,outcome,[9],inactive
same,outcome,[10],inactive
same,outcome,[11],inactive
same,outcome,[12],inactive
same,outcome,[13],inactive
same,outcome,[14],inactive
same,outcome,[15],inactive
same,outcome,[16],inactive
same,outcome,[17],inactive
same,outcome,[18],inactive
same,outcome,[19],inactive
C=CCC1=C(C)C(OC(=O)C2C(C=C(C)C)C2(C)C)CC1=O (centres undefined),outcome,[7],inactive
same,outcome,[2],inactive
same,outcome,[3],inactive
CCCCNC(=O)OCC#CI,AC50,[20],4.75 µM (active)
same,outcome,[6],inactive
CCOc1cc(Oc2ccc(C(F)(F)F)cc2Cl)ccc1[N+](=O)[O-],AC50,[5],10.9 µM (active)
same,outcome,[4],inactive
same,AC50,[2],52.1 µM (active)
same,AC50,[3],18.9 µM (active)
COC(=O)N(OC)c1ccccc1COc1ccn(-c2ccc(Cl)cc2)n1,AC50,[5],81.5 µM (active)
same,AC50,[4],90.1 µM (active)
same,AC50,[1],0.143 µM (active)
same,AC50,[2],33.5 µM (active)
same,AC50,[3],50 µM (active)
COP(N)(=O)SC (centres undefined),outcome,[1],inactive
same,outcome,[2],inactive
same,outcome,[3],inactive
CC(C)(C)c1ccc(CSc2cnn(C(C)(C)C)c(=O)c2Cl)cc1,AC50,[5],4.85 µM (active)
same,outcome,[4],inactive
same,AC50,[1],0.0982 µM (active)
same,AC50,[2],9.49 µM (active)
same,AC50,[3],11.5 µM (active)
CCCCNC(=O)n1c(NC(=O)OC)nc2ccccc21,outcome,[7],inactive
same,AC50,[4],15 µM (active)
same,AC50,[2],7.6 µM (active)
same,AC50,[3],10 µM (active)
Cc1ccc(-c2c(Cl)nc(C#N)n2S(=O)(=O)N(C)C)cc1,AC50,[5],50 µM (active)
same,AC50,[4],0.564 µM (active)
same,AC50,[1],50 µM (active)
same,AC50,[2],89.9 µM (active)
same,AC50,[3],85.4 µM (active)
CCCCC(CC)COC(=O)c1ccccc1C(=O)OCC(CC)CCCC (centres undefined),AC50,[5],9.27 µM (active) and 3.62 µM (active)
same,outcome,[4],inactive
same,AC50,[2],16.6 µM (active) and 11.1 µM (active)
same,AC50,[3],9.22 µM (active)
CCOC(=O)CC(SP(=S)(OC)OC)C(=O)OCC (centres undefined),outcome,[5],inactive
same,AC50,[1],23.9 µM (active)
same,AC50,[2],84.5 µM (active)
same,outcome,[2],inactive
same,AC50,[3],72.8 µM (active)
same,outcome,[3],inactive
C=CCC1=C(C)[C@@H](OC(=O)[C@@H]2[C@@H](C=C(C)C)C2(C)C)CC1=O,outcome,[5],inactive
same,outcome,[2],inactive
same,AC50,[3],7.56 µM (active)
C=CC1(C)OC(=O)N(c2cc(Cl)cc(Cl)c2)C1=O (centres undefined),outcome,[5],inactive
same,outcome,[4],inactive
same,outcome,[1],inactive
same,outcome,[2],inactive
same,outcome,[3],inactive
